Measurements from PubChem BioAssay AID1851 (National Center for Advancing Translational Sciences (NCATS), 2009).
Among all 16,000 compounds or so, about 5,100 (32%) were called active. Not shown: some 25% with an inconclusive outcome. Calls come from the whole dose curve; as a rule, active = well fitted curve in the direction sought with a large enough effect; inconclusive = small, poorly fitted or top-dose-only effect, or effect the other way; inactive = no such curve, though single readings can be large or run the other way. The list shows a part of the results.

Target: Cytochrome P450 3A4 (Homo sapiens) (UniProt P08684)
Assay: Cytochrome panel assay with activity outcomes
Conditions: recombinant CYP, pro-luciferin dealkylation, luminescence, p450-cyp3a4; series mostly up to 57.1 µM; activity, negative = inhibition: at the top concentration
% is set by controls: 0 for no effect and ±100 for the full control effect.

Sequence of Cytochrome P450 3A4 (Homo sapiens) (P08684 whole entry, looked up): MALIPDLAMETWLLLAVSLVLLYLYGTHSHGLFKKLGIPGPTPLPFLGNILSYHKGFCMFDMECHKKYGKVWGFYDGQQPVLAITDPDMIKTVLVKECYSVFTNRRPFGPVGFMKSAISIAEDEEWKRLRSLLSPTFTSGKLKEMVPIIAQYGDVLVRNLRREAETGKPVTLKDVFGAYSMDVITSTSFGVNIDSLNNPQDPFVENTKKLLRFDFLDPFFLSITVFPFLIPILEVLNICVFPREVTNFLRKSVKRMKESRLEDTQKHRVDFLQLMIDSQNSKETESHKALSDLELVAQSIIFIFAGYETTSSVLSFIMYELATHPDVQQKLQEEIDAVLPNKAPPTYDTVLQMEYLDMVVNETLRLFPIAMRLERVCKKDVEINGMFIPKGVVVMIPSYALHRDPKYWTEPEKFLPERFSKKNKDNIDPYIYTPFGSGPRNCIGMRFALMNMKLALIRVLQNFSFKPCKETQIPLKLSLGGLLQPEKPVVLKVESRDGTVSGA

SMILES	activity, negative = inhibition	AC50
Cc1cccc(NC(=O)Cn2c(=O)n3nc(CCn4nc(C)cc4C)nc3c3ccccc32)c1	–	5.01 µM (active)
CC(=O)Nc1ccc(S(=O)(=O)NC2(C(F)(F)F)NC(=O)N(c3ccc(Cl)cc3)C2=O)cc1 (centres undefined)	3.14% (inactive)	–
CCCS(=O)(=O)N1CCCC(C(=O)NCCN2CCOCC2)C1 (centres undefined)	0.644% [at 11.4 µM] (inactive)	–
CC(=O)OC[C@@H]1O[C@H](CCON=C(C)C)C=C[C@@H]1OC(C)=O	-14.8% [at 11.4 µM] (inactive)	–
COc1ccc(-c2oc3ccccc3c(=O)c2OC(=O)c2ccc(C)cc2)cc1	2.5% (inactive)	–
COC(=O)c1ccc(Oc2nc(N(C)C)nc(N3CCOCC3)n2)cc1	14.7% [at 11.4 µM] (inactive)	–
COC(=O)C1=C(N)Oc2cc(C)n(CC3CCCO3)c(=O)c2C1c1ccccc1OC (centres undefined)	–	6.31 µM (active)
O=C(c1ccncc1)N1CCC2(CC1)CCN(C(c1ccccc1)c1ccccc1)CC2	20.4% (inactive)	–
CC(=O)OC[C@@H]1O[C@@H](O/N=C2/C[C@@H](O)[C@@H](O)[C@@H]3[C@H]4C(=O)N(c5ccc(F)cc5F)C(=O)[C@@H]4CC[C@H]23)[C@H](OC(C)=O)[C@H](OC(C)=O)[C@@H]1OC(C)=O	-23.8% [at 11.4 µM] (inactive)	–
Nc1cccc(OCc2nc(N)nc(N)c2-c2ccc(Cl)cc2)c1	–	1.58 µM (active)
O=C1CN2CCN(CC2)CC(=O)Nc2ccc(cc2)S(=O)(=O)c2ccc(cc2)NC(=O)CN2CCN(CC2)CC(=O)Nc2ccc(cc2)S(=O)(=O)c2ccc(cc2)N1	-29.8% [at 11.4 µM] (inactive)	–
CN(Cc1ccco1)c1ncncc1-c1ccccc1Cl	–	0.501 µM (active)
Cn1c(=O)c2[nH]c(-c3ccc(S(=O)(=O)O)cc3)nc2n(C)c1=O	-4.3% (inactive)	–
C[C@@H](C(=O)Nc1ccc2ccccc2c1)[C@@H]1C[C@@]1(C)[C@@H](NS(=O)(=O)c1ccc(-c2ccccc2)cc1)c1ccccc1	-22% (inactive)	–
O=c1[nH]c2cc3c(cc2cc1CN(CCCO)Cc1nnnn1Cc1ccc(F)cc1)OCO3	–	3.16 µM (active)
Cc1cc(C)c2cc(C#N)c(NCCOC(=O)c3ccccc3C)nc2c1	–	7.08 µM (active)
COc1ccc(CNc2nc(-c3ccc4c(c3)OCO4)nc3ccccc23)c(OC)c1	–	1.26 µM (active)
CCCCCCCC/C=C\CCCCCCCC(=O)N[C@@H](CO)Cc1ccc(O)cc1	–	10 µM (active)
Cc1c2c(nc3ccccc13)-c1cccc(=O)n1C2	–	12.6 µM (active)
O=C(Nc1ccc(N=Nc2ccccc2)cc1)c1ccc(Cl)cc1Cl	-0.112% (inactive)	–
O=C(COC(=O)c1cccnc1Nc1cccc(C(F)(F)F)c1)NCc1ccc2c(c1)OCO2	–	0.501 µM (active)
COn1c(SCc2ccc(C)cc2C)nc2ccccc2c1=O	–	12.6 µM (active)
COc1ncc2nc(-c3cccs3)c(=O)n(Cc3ccc(F)cc3)c2n1	–	3.16 µM (active)
O=C(N/C(=C/c1cccs1)c1nc2ccccc2[nH]1)c1ccccc1	–	14.1 µM (active)

SMILES	activity, negative = inhibition	AC50
O=[N+]([O-])c1ccc(N2CCCCC2)c(Cl)c1N1CCCCC1	-20.1% (inactive)	–
CC(C)(C)c1ccc(O)c(CN(Cc2c(O)ccc3ccccc23)C2CCCCC2)c1	-11.1% [at 11.4 µM] (inactive)	–
CCCn1nc2cc(C(=O)NCc3ccc(C)cc3)ccc2c1OC	–	14.1 µM (active)
C[C@@H](N=C(N)N)C(=O)O	-8.02% [at 11.4 µM] (inactive)	–
CN1CCN(c2ccnc(-c3ccoc3)n2)CC1	-2.76% (inactive)	–
CNc1cc(-c2c(C)noc2C)ncn1	-3% (inactive)	–
O=c1[nH]ncc2c3ccccc3n(Cc3ccccc3)c12	-5.96% (inactive)	–
COc1ccc(OC)c(NC(=O)c2c3c(nc4ccccc24)CCC3)c1	–	7.08 µM (active)
Cc1noc(C)c1-c1nccc(NC2CC2)n1	–	2.51 µM (active)
CCC(=O)Nc1ccc2c(c1)C(=O)c1ccccc1C2=O	–	7.08 µM (active)
c1ccc(Nc2ncnc3ccc(-c4cccnc4)cc23)cc1	–	2.51 µM (active)
O=C(Nc1ccccn1)c1ccco1	10.3% (inactive)	–
CN(C)c1ncc2nc(-c3ccc(F)cc3)c(=O)n(C)c2n1	18.7% (inactive)	–
N#Cc1cccc(-c2ccc3ncnc(N4CCNCC4)c3c2)c1	–	20 µM (active)
Cc1ccc(OCCCN2C(=O)C(=O)c3cccc(C)c32)cc1	–	15.8 µM (active)
O=C(Nc1cccn2ncnc12)c1ccc(Cl)cc1Cl	-10.8% (inactive)	–
O=[N+]([O-])c1cccc(-c2nc(-c3ccccc3)c(-c3cccs3)[nH]2)c1	-13.1% [at 2.29 µM] (inactive)	–
COc1ccccc1N1CCN(Cc2cc(=O)n3ccsc3n2)CC1	-11% (inactive)	–
COC(=O)[C@]1(C)CCC(c2ccc(C)cc2)=C(CC(=O)O)C1	-9.37% [at 11.4 µM] (inactive)	–
COc1ccc2oc(=O)c(NC(=O)C3CCCCC3)cc2c1	-7.77% (inactive)	–
O=C(N/N=C\c1cn(-c2ccccc2)nc1-c1ccccc1)c1ccc2c(c1)OCO2	–	1.58 µM (active)
CC(=O)Nc1nc(NC(C)=O)c2[nH]c(CO)nc2n1	-3.45% [at 11.4 µM] (inactive)	–
CSc1c(-c2ccccc2)nc2ccc(Cl)cc2c1C(=O)O	7.66% (inactive)	–
O=c1c(-c2ccc(F)cc2)nc2cnc(Nc3ccccc3)nc2n1Cc1cccs1	-25.5% (inactive)	–

SMILES	activity, negative = inhibition	AC50
CN(C)c1ccc(-c2nc(N(C)Cc3ccco3)c3ccccc3n2)cc1	–	10 µM (active)
Cc1cc(N2CCOCC2)ccc1/C=C1\SC(=O)N(C(C)C)C1=O	-18.9% (inactive)	–
COc1ccc(/C=C(\C#N)C(N)=O)cc1OC	-6.66% [at 11.4 µM] (inactive)	–
N[C@@]1(C(=O)O)CN[C@H](C(=O)O)C1	24.7% (inactive)	–
c1ccc2cc(-c3csnn3)ccc2c1	16% (inactive)	–
N#Cc1cccc(NC(=O)N2CCCC3(CCN(C(=O)c4cccc(F)c4)CC3)C2)c1	–	15.8 µM (active)
CN(Cc1ccccc1)C(=O)CC(c1ccccc1)c1cc(Cl)ccc1O (centres undefined)	–	14.1 µM (active)
Cc1cc(C)c(C#N)c(SCc2cc3c(cc2Cl)OCO3)n1	–	3.98 µM (active)
Cn1cc(-c2nc3cnc(N4CCNCC4)nc3n(CCc3ccccc3)c2=O)c2ccccc21	–	12.6 µM (active)
CCCC(=O)NCCc1c2n(c3ccc(OC)cc13)Cc1ccccc1-2	–	2.51 µM (active)
O=C(N/N=C/c1cccc(C(F)(F)F)c1)C1CCN(c2ncc(C(F)(F)F)cc2Cl)CC1	-7.12% (inactive)	–
CCOc1ccc(-n2c(C)nc3cc(C(=O)NCc4ccco4)ccc32)cc1	-16.2% (inactive)	–
CCN(CC)C(=O)COc1ccc(S(=O)(=O)N2CCOCC2)cc1	-4.69% [at 11.4 µM] (inactive)	–
CN1CCN(c2ncc3nc(-c4cn(C)c5ccccc45)c(=O)n(CCc4ccccc4)c3n2)CC1	–	15.8 µM (active)
CCOC(=O)c1cnn(CCOC(=O)C(C)(C)C)c1NC(=O)C(C)(C)C	–	12.6 µM (active)
CS(=O)(=O)Nc1cccc(-c2ccc3ncnc(N4CCNCC4)c3c2)c1	–	15.8 µM (active)
COc1ccc(CN2C(=O)CN(C3CCCCCC3)C(=O)C2c2ccc(OC)c(OC)c2)cc1 (centres undefined)	–	1.58 µM (active)
CCCCN(C)C(=O)c1coc(=O)c2ccccc12	-9.54% (inactive)	–
CCS(=O)(=O)N1CCC(C(=O)NCc2ccc(F)cc2Cl)CC1	-27.7% (inactive)	–
CN(C)CCNc1ccccn1	-5.4% [at 11.4 µM] (inactive)	–
Nc1ccccc1CCCC(=O)O	0.683% [at 11.4 µM] (inactive)	–
O=C1[C@H]2CCn3c(=O)n(-c4ccccc4)c(=O)n3[C@H]2[C@H](O)[C@H]2O[C@@H]12	-11.9% [at 11.4 µM] (inactive)	–
O=C1CCCN1c1ccc(S(=O)(=O)Oc2cccc(Cl)c2)cc1[N+](=O)[O-]	–	12.6 µM (active)
Nc1nc2c(c(=O)[nH]1)N[C@H](CCNc1ccc(C(=O)O)cc1)CN2	-0.744% [at 11.4 µM] (inactive)	–

SMILES	activity, negative = inhibition	AC50
COc1ccc2nccc(C(=O)O)c2c1	-4.23% [at 25.6 µM] (inactive)	–
CC1CCN(CCCCOc2ccccc2[N+](=O)[O-])CC1	-4.5% [at 2.29 µM] (inactive)	–
O=C(c1cccs1)N1CCN(C(=O)C(c2ccccc2)c2ccccc2)CC1	-20.2% (inactive)	–
COCCCNC(=O)Cn1nc(-c2ccccc2OC)ccc1=O	-9.12% (inactive)	–
O=C(O)C1C2C=CC(C2)C1C(=O)N1CCN(C/C=C/c2ccccc2)CC1 (centres undefined)	-12.1% (inactive)	–
COc1ccc(C(=O)CN2CCN(c3ccc(F)cc3)CC2)cc1OC	–	28.2 µM (active)
CC(C)NCC[C@@H](O)c1cc2ccccc2o1	-4.13% [at 11.4 µM] (inactive)	–
COc1ccc(-c2nn(-c3ccccc3)cc2/C=N/NC(=O)c2ccc3c(c2)OCO3)cc1	–	5.01 µM (active)
COc1ccc(CNc2ccnc(-c3ccccc3Cl)n2)c(OC)c1	–	3.16 µM (active)
COc1ccc(-n2c(=O)c(-c3cccs3)nc3cnc(N4CCNCC4)nc32)cc1	–	15.8 µM (active)
Cc1cccc(C(=O)NC2CCN(C(=S)NCc3ccco3)CC2)c1	–	5.62 µM (active)
Cc1cccc(CNc2ncnc3ccc(-c4cccc(C#N)c4)cc23)c1	-94.6% (inactive)	–
CCN(CC)C(=O)C(=O)N/N=C/c1cccc(Br)c1	-20.6% (inactive)	–
CC1(C)CC(=O)c2cn3ncnc3nc2C1	-2.27% (inactive)	–
Clc1ccc(CSC2=NCCN2)cc1Cl	-8.56% [at 11.4 µM] (inactive)	–
Cc1cc(NC(=O)CCCC(=O)OCC(F)(F)C(F)F)cc(C)c1C(=O)O	-0.842% (inactive)	–
OCc1ccc(-c2nn(Cc3ccccc3)c3ccccc23)o1	–	12.6 µM (active)
CCC(=O)N1CCN(C(=O)c2ccccc2)CC1	6.01% (inactive)	–
CS(=O)(=O)N1CCN(c2ccccc2NC(=O)c2ccc(Br)o2)CC1	–	15.8 µM (active)
O=C(c1cc(-c2ccncc2)nc2ccccc12)N1CCN(c2ccc(N3CCOCC3)nn2)CC1	–	1.58 µM (active)
N#Cc1cc(N)ccc1Sc1ccc(Cl)cc1	–	5.62 µM (active)
CCCCCC1CCC(C(=O)NNC(=S)NCC)CC1 (centres undefined)	-1.07% [at 2.29 µM] (inactive)	–
